PREPL inh: inhibits the human prolyl oligopeptidase-like enzyme | Q4J6C6 | recombinant PREPL, fluorescence polarization activity-based probe | inhibition, % at 5.96 µM | actives 0.68% (n = 320,000); in the data active = inhibition above about 43%
MEKK3 PB1 HTS: MEKK3-MEK5 PB1 interaction, increase or decrease | actives 1.4% (n = 290,000) | Q99759 | binding response (% of control), % at 10 µM | bead-based flow cytometry, Alexa488-MEK5 binding to MEKK3; actives lie on both sides; 0 = blocked by unlabeled MEK5, 100 = vehicle;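 active = binding response more than 3 SD above or below the average of its plate-row segment, actives on both sides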;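 also: Alexa488 bead fluorescence after subtracting the streptavidin-only scavenger bead signal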
ATG4B inh: ATG4B (human) cysteine protease inhibition | ATG4B cleavage of LC3-PLA2, NBD-HPC fluorescence, 1 h | actives 0.51% (n = 340,000) | inhibition, % at 8.33 µM | Q9Y4P1; in the data active = inhibition above about 40%
MEKK2 mut-MEK5: signal of MEK5 binding to mutant human MEKK2 PB1 domain. bead flow cytometry, Alexa488-MEK5 binding to MEKK2 mutant. percent response, % at 10 µM. actives 0.35% (n = 290,000). AID 1530; in the data active = percent response above about 24%, passing the limit was not always enough
UBC13 polyUb: inhibitors of human UBC13 polyubiquitin chain formation | P61088 | TR-FRET | inhibition, % at 20 µM | actives 0.47% (n = 330,000) | AID 485273; in the data active = inhibition above about 45%, passing the limit was not always enough
Target sequence (P61088 whole entry, looked up): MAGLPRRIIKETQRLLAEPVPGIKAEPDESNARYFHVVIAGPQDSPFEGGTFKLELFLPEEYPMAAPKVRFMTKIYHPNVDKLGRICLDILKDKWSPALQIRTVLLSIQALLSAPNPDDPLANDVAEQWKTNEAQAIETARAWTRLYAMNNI
MEKK2 WT-MEK5: raises or lowers MEK5 binding to wildtype human MEKK2 PB1 domain; binding response (% of control), % at 10 µM; actives 1.1% (n = 290,000); bead flow cytometry, Alexa488-MEK5 binding to MEKK2 WT; actives lie on both sides; Q9Y2U5; AID 1531; in the data active = binding response below about 67% or above about 130%
ATG4B conf: confirmation of human ATG4B inhibitors; inhibition, % at 8.33 µM; ATG4B protease fluorescent substrate cleavage assay; shares compounds with ATG4B inh; actives 92% (n = 320); in the data active = inhibition above about 39%
PLA2 ctr: PLA2 (human) inhibition in ATG4B counter-screen. shares compounds with ATG4B inh. AID 588402. actives 66% (n = 1,600). purified PLA2, NBD-C6-HPC fluorescence, 45 min. inhibition, % at 8.33 µM; in the data active = inhibition above about 50%
Target sequence (P04054 whole entry, looked up): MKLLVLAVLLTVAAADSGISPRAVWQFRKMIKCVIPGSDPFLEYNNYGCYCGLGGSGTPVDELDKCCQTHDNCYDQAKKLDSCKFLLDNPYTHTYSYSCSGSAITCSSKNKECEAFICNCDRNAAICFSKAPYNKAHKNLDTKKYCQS
A number is an active result; n = inactive; x = no result given. Shown are actives, neighbours in structure and some others; about 3.1% of the full set was active somewhere.

SMILES	PREPL inh	MEKK3 PB1 HTS	ATG4B inh	MEKK2 mut-MEK5	UBC13 polyUb	MEKK2 WT-MEK5	PLA2 ctr	others
CC1=CC(C)(C)N2C(=O)C3(NCCc4c3[nH]c3ccccc43)c3cc(C)cc1c32 (stereo not given)	n	n	58.0	n	n	n	69.4
O=[N+]([O-])c1cccc(SSc2cccc([N+](=O)[O-])c2)c1	x	x	n	x	x	x	x
CCc1nc(N2CCCCC2)c2oc3ccccc3c2n1	n	n	53	n	n	n	61
O=C(O)c1ccc(CSc2nnc(-c3ccccc3)n2-c2ccccc2)cc1	n	n	n	n	n	n	x
N=c1sccn1CC(=O)Nc1cc(S(=O)(=O)N2CCCCC2)ccc1Cl	n	n	n	n	n	n	x
Cc1cc(Cl)ccc1OC(C)C(=O)OCC(=O)c1ccc[nH]1 (stereo not given)	n	x	n	x	n	x	x
COC1=C(Br)C(=O)c2ncccc2C1=O	x	x	69	x	x	x	n	ATG4B conf=n
Cn1cc(Cl)c(C(=O)NC(=S)Nc2sc3c(c2C#N)CCCCC3)n1	n	n	n	n	n	n	x
O=C(CN(c1cccc([N+](=O)[O-])c1)S(=O)(=O)c1ccccc1)NCc1ccccc1	n	n	n	n	n	n	x
O=C(COC(=O)c1ccccc1Nc1ccccc1)c1ccccc1	n	n	53	n	n	n	52
CCn1cc(C(=O)OCC(=O)c2cc(C)n(-c3ccccc3)c2C)c(=O)c2ccc(C)nc21	n	n	66.2	n	n	n	68.3
Cc1oc(-c2ccccc2Cl)nc1CS(=O)CC(=O)NCc1ccccc1Cl (stereo not given)	n	n	46	n	n	n	n	ATG4B conf=60
CCOc1cc(/C=C/c2cccc[n+]2C)ccc1O	n	n	n	n	n	n	x
S=C(Nc1ccc(Cl)cc1)NC1CCCCC1	n	n	n	n	n	n	x
O=C(C[n+]1cc(-c2ccc(Cl)cc2)n2c1CCCCC2)c1ccccc1	n	n	n	n	n	n	x
O=C(CCCN1C(=O)/C(=C/c2ccccc2Cl)SC1=S)NNC(=O)c1ccccc1	n	n	50	n	n	n	n	ATG4B conf=55
Cc1ccc(-c2noc(CCC(=O)NC3CCN(Cc4ccccc4)CC3)n2)cc1	x	n	n	n	x	n	x
CC(C)CC1(C)NC(=O)N(CC(=O)Nc2ccccc2Br)C1=O (stereo not given)	n	x	n	x	n	x	x
O=C(O)CC/C(=C\c1ccc(Cl)c([N+](=O)[O-])c1)c1nc2ccccc2s1	n	n	49	n	n	n	n	ATG4B conf=64
N#C/C(=N\Nc1cccc(C(F)(F)F)c1)C(=O)c1ccsc1	n	n	n	n	n	n	x
CCOC(=O)c1cc(-c2cccnc2)nn1-c1ccccn1	n	n	n	n	n	n	x
CN(Cc1ccccc1)c1ncc(C=O)s1	n	n	n	n	n	n	x
COc1cc2c(cc1NC(=O)COC(=O)[C@@H](NS(=O)(=O)c1ccccc1)C(C)C)oc1ccccc12	n	n	76	n	n	n	83
COc1ccc(Br)cc1/C=C(\C(=O)O)c1ccc(S(=O)(=O)N2CCCC2)s1	n	x	67	x	n	x	76
Cc1ccc(N2C(=O)CN(Cc3sccc3C)C2=S)cc1C	n	n	95	n	n	n	94
SMILES	PREPL inh	MEKK3 PB1 HTS	ATG4B inh	MEKK2 mut-MEK5	UBC13 polyUb	MEKK2 WT-MEK5	PLA2 ctr	others
COc1ccccc1NC(=O)c1ccc2c(c1)OCO2	n	n	n	n	n	n	x
Cc1ccc(S(=O)(=O)Oc2ccc(C(c3c(C)[nH][nH]c3=O)c3c(C)[nH][nH]c3=O)cc2)cc1	n	n	70	n	n	n	68
CCN(CC)CCCNC(=O)c1cc2c(=O)n(CC)c3ccccc3c2s1	n	n	n	n	n	n	x
Cc1cc(C(=O)NNC(=O)c2ccccc2F)c2ccccc2n1	n	x	n	x	n	x	x
O=C(Nc1cc(F)c(Br)cc1F)c1ccc(Cl)cc1	n	n	n	n	n	n	x
O=C(NCc1cccc(C(F)(F)F)c1)N1CCN(S(=O)(=O)c2ccccc2F)CC1	n	n	50.8	n	n	n	n	ATG4B conf=60.6
CC(Nc1nc(-c2ccc(F)cc2)cs1)c1nc2cc(Cl)c(N3CCCCC3)cc2n1CCCO (stereo not given)	n	n	n	n	n	n	x
CCOC(=O)c1cc([N+](=O)[O-])cc([N+](=O)[O-])c1Sc1ncnc2nc[nH]c12	x	x	n	x	x	x	x
CC(=O)c1ccc(NC(=S)NNC(=O)c2ccccc2[N+](=O)[O-])cc1	n	n	n	n	n	n	x
O=C(NC1CCCC1)c1ccc2c(c1)N(Cc1ccccc1)CCS2	n	n	n	n	n	n	x
CCc1cccc(C)c1NC(=O)CCCSc1nc2ccccc2s1	n	n	65	n	n	n	57
Cc1ccc(CS(=O)Cc2ccc(C(=O)NCc3ccccc3Cl)o2)cc1 (stereo not given)	n	n	42	n	n	n	n
COC(=O)Cn1cnc(C(=O)Nc2ccc(C)c(C)c2)n1	x	x	n	x	x	x	x
CCOC(=O)N1CCC(NC(=O)C2=CCN(S(=O)(=O)c3ccccc3)CC2)CC1	n	n	n	n	n	n	x
COc1ccc(C2=NNC(c3cccs3)=Nc3ccc(OC)cc32)cc1	n	n	55	n	n	n	60
O=C(C1CCCCN1S(=O)(=O)c1ccccc1[N+](=O)[O-])N1CCCC1 (stereo not given)	n	n	n	n	n	n	x
Cc1n[nH]c(=O)c2c(NC(=O)CSc3nc4ccccc4c(=O)n3-c3ccc(OC(F)F)cc3)oc(C)c12	n	x	41	x	n	x	75
O=C(Cn1cnc2ccccc21)Nc1cccc(S(=O)(=O)N2CCCC2)c1	n	x	n	x	n	x	x
CC(Sc1nc2ccccc2[nH]1)C(=O)O (stereo not given)	n	n	n	n	n	n	x
C[C@H](CO)N1C[C@H](C)[C@@H](CN(C)Cc2ccccc2)Oc2c(NC(=O)C3CC3)cccc2C1=O	n	x	n	x	n	x	x
CCOC(=O)CSc1nc2ccccc2c(=O)n1CC1CCCC1	n	n	71	n	n	n	71
COC(=O)C(C)N(C(=O)c1ccc(C(=O)c2ccccc2)cc1)c1c(C)cccc1C (stereo not given)	n	n	57	n	n	n	n	ATG4B conf=58
O=C(NCc1cccc(Cl)c1)c1ccc(S(=O)(=O)Nc2cccc(C(F)(F)F)c2)cc1	n	n	58	n	n	n	60
COCCCn1c(SCc2nnc(-c3ccc(OC)c(OC)c3)o2)nc2ccccc2c1=O	n	n	n	n	n	n	x
CCN(CCn1cccn1)C(=O)C1CCC(=O)N(CC2CCCCC2)C1 (stereo not given)	n	n	n	n	n	n	x

From PubChem
